# Assay outcomes as filed in PubChem.
# Shown are actives, neighbours in structure and some others; about 8.9% of the full set was active somewhere.
# DRD3 antagonist: qHTS of D3 Dopamine Receptor Antagonist: qHTS; D(3) dopamine receptor (Homo sapiens), P35462; D3R cells, DiscoveRx beta-arrestin luminescence, antagonist mode; stronger effect = lower value; max response, negative = inhibition, %; hit rate 2.5% among 360,000; in the data active = max response below about -50%; inconclusive = no clear call, values can overlap the other calls; note: % is set by controls: 0 for no effect and ±100 for the full control effect
# Target sequence (P35462 whole entry, looked up): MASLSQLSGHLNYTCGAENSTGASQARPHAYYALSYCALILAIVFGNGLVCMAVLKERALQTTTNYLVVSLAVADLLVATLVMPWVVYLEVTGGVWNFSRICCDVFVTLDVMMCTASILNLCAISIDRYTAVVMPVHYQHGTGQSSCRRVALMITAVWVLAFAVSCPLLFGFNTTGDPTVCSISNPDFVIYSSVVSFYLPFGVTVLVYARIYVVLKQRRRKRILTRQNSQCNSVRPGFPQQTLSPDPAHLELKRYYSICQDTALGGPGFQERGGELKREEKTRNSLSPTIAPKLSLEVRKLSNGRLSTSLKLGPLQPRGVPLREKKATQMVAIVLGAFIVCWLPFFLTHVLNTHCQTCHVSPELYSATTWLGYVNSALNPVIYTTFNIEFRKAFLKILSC
#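 Cells plated overnight at 1500 cells/well, then exposed to library compounds with dopamine controls for 90 minutes at 37 degrees C. DiscoveRx reagent added for 30–60 minutes at room temperature; luminescence read, quantitative HTS format.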
# D3 ag: qHTS of D3 Dopamine Receptor Agonist: qHTS | D(3) dopamine receptor (Homo sapiens), P35462 | D3R DiscoveRx beta-arrestin cells, luminescence, 90 min | max activation, % | hit rate 0.58% among 410,000; in the data active = max activation above about 30%; note: 0% is about no effect
#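 Agonist mode: compounds and dopamine controls were applied to plated cells for 90 min at 37 degrees C after an overnight attachment at 1500 cells/well. Luminescent read-out followed 30 - 60 minutes at room temperature with DiscoveRx detection reagent.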
# KB-3-1 tox: qHTS assay for MDR1-selective chemotherapeutics: Primary screen using the parental adenocarcinoma cell KB-3-1; KB-3-1 viability, CellTiter-Glo ATP luminescence, 72 h; Potency, µM (highest dose often 46.1 µM), most hits filed as cytotoxic; hit rate 1.4% among 400,000; AID 1347075, 2019; note: potency is the fitted concentration of half-maximal effect; % is set by controls: 0 for no effect and ±100 for the full control effect; nearly all actives have a fitted effect of over 60% in size
#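 Viability of parental KB-3-1 cells, measured by CellTiter-Glo luminescence, followed a 72 h incubation at 37 °C with pinned compounds in phenol-red-free DMEM containing 10% FBS.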
# KB-V1 MDR tox: qHTS assay for MDR1-selective chemotherapeutics: Primary screen using the drug-selected MDR subline cells KB-V1. hit rate 3.4% among 400,000. Potency, µM (titrated, usually from 46.1 µM), hits mostly cytotoxic. AID 1347076, 2019. KB-V1 MDR cells viability, CellTiter-Glo, 72 h; note: potency is the fitted concentration of half-maximal effect; % is set by controls: 0 for no effect and ±100 for the full control effect; nearly all actives have a fitted effect of over 60% in size
#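 Luminescent ATP read-out (CellTiter-Glo, 10 min) measures survival of drug-selected KB-V1 MDR cells after 72 h, 37 degrees C compound exposure. Medium: phenol-red-free DMEM, 10% FBS. Values from fitted concentration-response curves.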
# MCF10A rerep: A quantitative high throughput screen for small molecules that induce DNA re-replication in MCF 10a normal breast cells | MCF 10A DNA re-replication, Hoechst nuclear intensity, 48 h | Potency, µM (top dose mostly 46.1 µM), for the others: at the top dose activity, positive = re-replication, most hits filed as activators | hit rate 2.9% among 350,000; note: potency is the fitted concentration of half-maximal effect; % of control where 0% means no effect; nearly all actives have a fitted effect of over 50% in size
# SW480 rereplic: A quantitative high throughput screen for small molecules that induce DNA re-replication in SW480 colon adenocarcinoma cells | SW480 DNA re-replication, Hoechst DNA content imaging, 48 h | Potency, µM (series often up to 46.1 µM), inactives show at the top dose re-replication activation, most hits filed as activators | hit rate 1.8% among 340,000 | AID 624297, 2012; note: potency is the fitted concentration of half-maximal effect; % of control where 0% means no effect; nearly all actives have a fitted effect of over 55% in size
#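 Compounds, transferred as 23 nL by pin tool, were incubated with cells for 48 hr; DNA content per nucleus was then quantified by Hoechst staining and fluorescence plate imaging.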
# * hit, by the source's call; i = inactive; ? = inconclusive; / = no result shown; [ ] = dose if it differs, or a comment. Unless noted, calls come from the whole dose curve; as a rule, active = well fitted curve in the direction sought with a large enough effect; inconclusive = small, poorly fitted or top-dose-only effect, or another doubt; inactive = no such curve, though single readings can be large; an effect the other way counts as inactive or inconclusive.
SMILES,DRD3 antagonist,D3 ag,KB-3-1 tox,KB-V1 MDR tox,MCF10A rerep,SW480 rereplic
Cc1cc(=O)[nH]c(SCC(=O)c2ccc(O)c(O)c2)n1,-4,31*,i,i,?,-20%[1.84 µM]
Cc1cc(C)c(CN2CCC(n3nccc3NC(=O)c3ccccc3Cl)CC2)cc1C,-52*,-12,i,?,?,?
Clc1cccc(-c2nc(NCc3cccnc3)c3ccccc3n2)c1,26,-5,i,15µM*,?,15%
CS(=O)(=O)N1CCN(c2ccc(NC(=O)c3ccc([N+](=O)[O-])o3)cc2)CC1,?,-1,i,18µM*,2.1µM*,-78%
CC(C)CC1NC(=O)c2cc3ccccc3cc2-n2c1nc1ccc(F)cc1c2=O (stereo not drawn),-58*,-7,i,i,/,/
CCn1nc(C)c(CCN(C)C(=O)Nc2cc(OC)c(OC)c(OC)c2)c1C,/,5,i,i,/,/
COc1ccc(S(N)(=O)=O)cc1C(=O)NCCCN1CCN(c2ccc(C)cc2)CC1,-71*,-10,i,i,5%,-1%[9.22 µM]
CCOc1ccc2[nH]c(=O)c(CN(CC3COCCO3)C(=O)c3ccco3)cc2c1 (stereo not drawn),-14,-4,i,i,0%,-4%
Cc1nnc(SCC(=O)N2CCCCCC2)n(N)c1=O,4,-3,i,i,-1%,-7%
COc1ccccc1OCCSc1nc2ccccc2c(=O)[nH]1,4,-4,i,i,21µM*,0%
COc1cc(C=Nc2cccc(C)c2)c(O)c([N+](=O)[O-])c1,-92*,-30,i,i,?,0%
CCOC(=O)c1c(C)[nH]c(C)c1S(=O)(=O)NCC(=O)Nc1ccc(C)cc1C,/,-9,i,i,/,/
COc1cc(C2Nc3ccc4ncccc4c3C3=C2C(=O)CCC3)ccc1O (stereo not drawn),?,-5,3.3µM*,i,16µM*,21µM*
CN1CCN(c2ccc(Cl)cc2NC(=O)c2ccc(S(=O)(=O)N(C)C)cc2)CC1,-17,2,i,i,19%,11µM*
N#CN1CCC(NS(=O)(=O)c2ccc(C(F)(F)F)cc2)C1 (stereo not drawn),/,/,i,i,?,-10%
COc1ccc(/C=C/c2ccccc2)cc1[C@H]1[C@@H]2C=CCC[C@@]2(C)C(=O)N1Cc1ccccc1,-66*,-34,i,i,?,?
COC(=O)c1ccc2c(=O)n(CCCCCC(=O)N3CCN(c4ccc(OC)cc4)CC3)c(=O)[nH]c2c1,/,-17,i,i,/,/
CC1(NC(=O)/C=C/c2nc3ccccc3s2)CCS(=O)(=O)C1 (stereo not drawn),9,1,i,i,-5%,-3%
Cc1ccc(S(=O)(=O)N2CC3(C)CN(S(=O)(=O)c4ccc(C)cc4)CC(C)(C2)C3)cc1,19,31*,i,i,10%,3%
CCOC(=O)N1CCN(CCC(=O)c2ccc(Br)cc2)CC1,-3,7,i,i,?,?
N=c1oc2ccc3ccccc3c2cc1C(N)=S,2,3,i,i,12µM*,?
CC1(C(=O)Nc2ccc3c(c2)OCCO3)CSCC(=O)N1C1CCN(Cc2ccccc2)CC1 (stereo not drawn),-61*,-17,i,i,/,/
C1=CN2CC=Cc3cc(/C=C/c4ccnc5ccccc45)cc(c32)C1,/,/,i,i,/,/
CCC(=O)O[C@]1(C(=O)CCl)[C@@H](C)C[C@H]2[C@@H]3C[C@H](F)C4=CC(=O)C=C[C@]4(C)[C@@]3(F)[C@@H](O)C[C@@]21C,/,5,/,/,/,/
CCOC(=O)N1CCN(C(=O)CCCn2c(=S)[nH]c3ccc(Br)cc3c2=O)CC1,53,7,i,12µM*,14%,1%
SMILES,DRD3 antagonist,D3 ag,KB-3-1 tox,KB-V1 MDR tox,MCF10A rerep,SW480 rereplic
CCN(CC)CCCNC(=O)/C(=C\c1cccn1C)NC(=O)c1cccs1,-23,-4,i,i,6%,6%
COc1ccc(Cl)cc1Cn1c(C)c(C(=O)NCc2ccc(F)cc2)sc1=O,?,-2,?,15µM*,/,/
Cc1ccc(C(=O)O)cc1NC(=S)NC(=O)c1ccc(-c2ccccc2)cc1,-52*,-23,i,i,-13%,-16%
NC(=O)c1ccc(NC(=O)c2ccc(COc3ccccc3Br)cc2)cc1,4,-2,i,i,3%,-6%
COc1ccc2ccccc2c1CN1CCN(C(=O)c2ccccc2)CC1,?,-16,i,i,11%,5%
Cc1ccc(CCNC(=O)c2c(C)oc3ncn(CC(C)C)c(=O)c23)cc1,/,-11,i,?,/,/
Oc1ccc(Oc2ccc3c(C(F)(F)F)cc(C(F)(F)F)nc3n2)cc1,85,44*,i,i,?,?
O=C(c1ccco1)N(CCCN1CCOCC1)c1nc(-c2ccc(Cl)cc2)cs1,-23,-13,i,i,10µM*,?
CC(=O)c1cc(-c2ccccc2)n(CCC(=O)NC(C)c2ccccc2)c1C (stereo not drawn),/,7,i,i,/,/
COc1ccc(CC2(CO)COc3ccccc3C2=O)cc1 (stereo not drawn),-21,-24,?,13µM*,?,16µM*
O=C(c1ccco1)N1CCN(C(=O)c2cnn3c2NC(c2cccs2)CC3C(F)(F)F)CC1 (stereo not drawn),12,14,?,i,6%,-3%
Cc1ccc2nc(SCC(=O)Nc3ccc(F)c([N+](=O)[O-])c3)[nH]c2c1,-2,-5,i,21µM*,?,-12%
O=C(NCCN1CCc2ccccc2C1)Nc1ccc([N+](=O)[O-])cc1,-28,-15,i,i,28%,-11%
O=C1NC[C@@H](CCCCN2C[C@H](Cc3ccc(O)cc3)N(CCC3CCCCC3)C(=O)C2=O)N(CC2CCCCC2)C1=O,-63*,-16,i,i,/,/
CC1=C(c2ccc(C)cc2)S(=O)(=O)N=C1N1CCN(c2ccccc2)CC1,/,0,i,i,/,/
NS(=O)(=O)c1cccc(NC(=O)c2cc3ccccc3o2)c1,11,22,i,i,5%,18µM*
O=C1c2ccccc2C(=O)c2c(/C=C/N3CCCCC3)ccnc21,?,1,7.3µM*,2.3µM*,?,21µM*
CCOc1cccc2sc(N(Cc3cccnc3)C(=O)c3ccc(C#N)cc3)nc12,/,-16,i,i,/,/
